Experimental data: ChEMBL document CHEMBL3433997, “St. Jude Leishmania screening dataset” (2016)

Columns and labels:
Assay type in all cases: functional
[1] = molecular target: Solute carrier family 2, facilitated glucose transporter member 1 (Homo sapiens) (UniProt P11166); experiment: ST_JUDE_LEISH: Cytotoxicity at 2uM final concentration against transgenic Leishmania Mexicana promastigotes LmGLUT1 that are glucose transport deficient and complemented with the human glucose transporter GLUT1. Activity is measured by DNA content using SYBR green in vitro
[2] = molecular target: Hexose transporter 1 (Plasmodium falciparum) (UniProt O97467); experiment: ST_JUDE_LEISH: Cytotoxicity at 2uM final concentration against transgenic Leishmania Mexicana promastigotes LmPfHT that are glucose transport deficient and complemented with the Plasmodium falciparum hexose transporter. Activity is measured by DNA content using SYBR green in vitro
[3] = molecular target: Glucose transporter (Leishmania mexicana) (UniProt O61059); experiment: ST_JUDE_LEISH: Cytotoxicity at 2uM final concentration against transgenic Leishmania Mexicana promastigotes LmGT2 that are glucose transport deficient and complemented with the L. Mexicana glucose transporter 2. Activity is measured by DNA content using SYBR green in vitro

Chain of Solute carrier family 2, facilitated glucose transporter member 1 (Homo sapiens) (P11166 whole entry): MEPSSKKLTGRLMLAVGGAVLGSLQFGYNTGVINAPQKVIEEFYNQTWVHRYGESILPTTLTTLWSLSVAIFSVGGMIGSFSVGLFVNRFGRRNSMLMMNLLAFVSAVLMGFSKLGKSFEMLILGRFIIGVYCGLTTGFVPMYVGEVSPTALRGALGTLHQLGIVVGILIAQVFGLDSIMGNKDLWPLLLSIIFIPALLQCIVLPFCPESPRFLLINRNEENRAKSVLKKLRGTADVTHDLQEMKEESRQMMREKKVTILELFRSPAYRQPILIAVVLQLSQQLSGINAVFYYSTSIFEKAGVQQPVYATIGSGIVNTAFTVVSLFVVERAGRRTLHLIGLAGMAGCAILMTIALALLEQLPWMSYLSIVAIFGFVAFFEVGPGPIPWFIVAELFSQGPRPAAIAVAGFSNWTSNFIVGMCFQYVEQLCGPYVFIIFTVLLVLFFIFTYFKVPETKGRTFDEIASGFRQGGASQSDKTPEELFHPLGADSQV

| Compound | inhibition [1] [%] | inhibition [2] [%] | inhibition [3] [%] |
| --- | --- | --- | --- |
| CCC(C)NC(=O)Nc1cccc(-c2cccc(-c3nc4cccc(C)c4[nH]3)c2)c1 (stereo not given) | -1.54 | -0.37 | 11.5 |
| O=C(CSc1nc(-c2ccccc2Cl)ns1)Nc1ccc2c(c1)OCO2 | -0.52 | -0.45 | -1.67 |
| CCN(CC)CCNC(=O)c1ccc(NC(=O)c2ccc(-c3cc(NC(=O)CC4CCCC4)ccc3C)cc2)cc1 | 2.1 | 1.64 | 2.4 |
| CN1CCC(NC(=O)c2cc(Oc3ccc4c(c3)CCN4C(=O)Nc3cccc(C(F)(F)F)c3)ccn2)CC1 | 3.67 | 6.55 | 1.74 |
| NC(=O)c1ccccc1OCC(=O)Nc1ccc(-c2cccc(-c3nc4cc(C(F)(F)F)ccc4[nH]3)c2)cc1 | 2.52 | -0.46 | 3.74 |
| CN(C)Cc1cccc(-c2cc3c(-c4cnn(C)c4)c(Cl)cnc3[nH]2)c1 | 95.7 | 95 | 94.2 |
| CC(C)COc1ccc(Cl)cc1Cc1ccc(-c2nc3c(F)cccc3[nH]2)o1 | 0.36 | 0.7 | 2.89 |
| CCOC(=O)c1ccc(OCc2ccc(-c3ccccc3)cc2)cc1 | -0.38 | -0.13 | 0.75 |
| COc1ccc(NC(=O)[C@H](CC(C)C)Nc2cc(C)nc(NCc3ccccc3C)n2)cc1 | 1.76 | 2.18 | 0.33 |
| COc1cc(C)nc2ccc(NC(=O)Nc3ccc4nc(C)cc(OC)c4c3)cc12 | 8.47 | 6.65 | 8.59 |
| COc1ccc2c(N/N=C/c3ccccc3[N+](=O)[O-])cc(C)nc2c1 | 3.18 | 2.75 | 2.99 |
| Cc1ncc([N+](=O)[O-])n1CCOC(=O)NC(NCC1COc2ccccc2O1)C(Cl)(Cl)Cl (stereo not given) | 2.63 | 2.63 | 2.19 |
| Brc1cc(CNCCCNc2nc3ccccc3[nH]2)sc1Br | 6.22 | 9.1 | 6.32 |
| Nc1cccc(-c2ccc3ccnc(N)c3c2)c1 | 3.63 | 4.39 | 3.35 |
| CCCCc1cc(Cc2cnc(N)nc2N)cc(OC)c1OC | 3.17 | 2.41 | 0.98 |
| O=C(NCCCN1CCCCC1)c1ccc(Nc2nccc(Nc3ccc(Oc4ccccc4)cc3)n2)cc1 | 10.4 | 8.47 | 7.37 |
| Oc1ccc(CN2Cc3ccccc3OC3(CCN(Cc4c[nH]c5cnccc45)CC3)C2)cc1 | -0.29 | -0.21 | -3.09 |
| COc1ccccc1N1CCN(C(C(=O)NCc2cccc(F)c2)c2ccc(C)cc2)CC1 (stereo not given) | 2.99 | 3.56 | -1.92 |
| COc1ccccc1CCNc1nc(C)cc(N[C@@H](Cc2ccccc2)C(=O)NCCCOC(C)C)n1 | 3.06 | 3.2 | -0.1 |
| O=C1NC(=S)N/C1=C/C=C/c1ccc([N+](=O)[O-])o1 | 27.9 | 30.9 | 5.12 |
| CN1CCN(c2ccc(Nc3c(C(N)=O)cnc4cc(-c5ccoc5)ccc34)cc2C(F)(F)F)CC1 | 2.31 | 2.21 | 2.01 |
| CN(C)CCOc1ccc2nc(-c3cccc(OCc4ccccc4)c3)[nH]c2c1C#N | 2.41 | 1.25 | 1.74 |
| O=C1OC(c2ccccc2)(c2ccccc2)CN1C1CCN(Cc2ccc(O)c(Cl)c2)C1 (stereo not given) | 1.71 | 1.04 | -0.68 |
| CCCNCc1ccc(-c2ccc(CN(C(=O)c3nn(-c4ccccc4)nc3C)C3CCOCC3)cc2)nc1 | -0.49 | -0.28 | -1.66 |
| O=C(NC1CCC(N2CCC(Cc3ccc(F)cc3)CC2)CC1)c1cc2ccccc2[nH]1 (stereo not given) | 0.56 | 0.08 | 0.47 |
